This note sets out measurements from PubChem BioAssay AID504710 (Sanford-Burnham Center for Chemical Genomics, 2011).

Each structure is given as a SMILES string. Unmarked numbers belong to inactive results. Calls of active or inactive are those of the source.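 The calls were made as follows: active = inhibition reaching about 16% in any single replicate (limit read from the data); inactive = the rest.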

The target in the experiment is Hexokinase HKDC1 (Homo sapiens) (UniProt Q2TB90). The experiment is described as follows: compounds lowering human HKDC1 activity – biochemical, single concentration, confirmation (AID 504710). The settings on record: recombinant HKDC1, G6PDH/diaphorase/resazurin fluorescence; at 20 µM; active compounds read high.
Chain of Hexokinase HKDC1 (Homo sapiens) (Q2TB90 whole entry, looked up): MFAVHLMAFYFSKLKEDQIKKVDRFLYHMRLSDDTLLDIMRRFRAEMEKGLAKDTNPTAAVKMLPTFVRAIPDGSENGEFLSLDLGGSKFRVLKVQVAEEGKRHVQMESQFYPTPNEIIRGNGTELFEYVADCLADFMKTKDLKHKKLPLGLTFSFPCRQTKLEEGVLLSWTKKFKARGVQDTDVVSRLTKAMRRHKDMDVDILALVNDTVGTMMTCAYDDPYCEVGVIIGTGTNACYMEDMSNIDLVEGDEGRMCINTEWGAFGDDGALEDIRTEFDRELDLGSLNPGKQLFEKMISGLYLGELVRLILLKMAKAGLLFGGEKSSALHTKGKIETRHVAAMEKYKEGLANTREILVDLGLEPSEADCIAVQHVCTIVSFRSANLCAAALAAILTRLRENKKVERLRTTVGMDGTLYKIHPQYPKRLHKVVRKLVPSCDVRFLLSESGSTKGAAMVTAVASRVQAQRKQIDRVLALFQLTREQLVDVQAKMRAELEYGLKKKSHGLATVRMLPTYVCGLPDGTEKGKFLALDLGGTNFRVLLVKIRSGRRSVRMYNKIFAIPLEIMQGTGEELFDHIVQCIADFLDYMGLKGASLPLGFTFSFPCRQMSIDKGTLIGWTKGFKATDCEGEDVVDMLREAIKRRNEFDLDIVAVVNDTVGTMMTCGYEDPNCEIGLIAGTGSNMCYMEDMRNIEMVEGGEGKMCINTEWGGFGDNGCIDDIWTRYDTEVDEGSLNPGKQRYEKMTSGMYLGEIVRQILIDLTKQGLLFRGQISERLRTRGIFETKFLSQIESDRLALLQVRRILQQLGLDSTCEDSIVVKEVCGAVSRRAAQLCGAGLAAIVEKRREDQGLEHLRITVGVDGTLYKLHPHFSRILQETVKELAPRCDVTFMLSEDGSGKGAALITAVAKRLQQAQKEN
As to `Cc1nc([N+](=O)[O-])c(Br)n1CC(=O)c1ccc2ccccc2c1`, the inhibition (usually the relative decrease from the control value, in per cent) was 40.1% (active).

As to `CCOC(=O)CSc1nc2ccc(C)cc2n2cnnc12`, the inhibition was 63.8% (active).

In the case of `O=C1C(Cl)=C(Oc2ccccc2)C(=O)c2ccccc21`, the inhibition was 77.7% (active).

`CC(=NNC(=S)N1CC2CCC(CC2)C1)c1ccncn1`: the inhibition is -61.4%.

With `COC1=CC(=O)C(OC)=C(OC)C1=O`, the inhibition was 71.9% (active).

`Cc1ccc(S(=O)(=O)/N=C2\C=C(Nc3cccc(C(=O)O)c3)C(=O)c3ccccc32)cc1`: the inhibition is 79.9% (active).

Turning to `CC12CCC(C(=O)N/N=C/c3ccc(O)cc3O)(OC1=O)C2(C)C` (stereo unspecified), the inhibition was -34.9%.

For `CCOC(=O)c1c(NC(=O)CSc2nnnn2-c2ccc(OC)cc2)sc(C)c1C`, the inhibition is -42.3%.

With `COc1ccc(NC(=O)CSc2ccc(-c3ccco3)nn2)c(OC)c1`, the inhibition was 70.8% (active).

With `O=C(O)c1ccc(NC2=C(Cl)C(=O)c3ccccc3C2=O)cc1`, the inhibition is -94.3%.

Turning to `COCc1cc(C2C(C(=O)c3ccco3)=C(O)C(=O)N2CCOCCO)ccc1O` (stereo unspecified), the inhibition was -40.1%.

In the case of `Nc1ccc(S(=O)(=O)c2cc(O)c3ccccc3c2O)cc1`, the inhibition was 68.7% (active).

On to `Cc1cc2cc(CCNC(=O)c3ccc(S(=O)(=O)N4CCOCC4)cc3)c(=O)[nH]c2cc1C`, for which the inhibition is 45% (active).

Consider `Cc1oc2c(c1C(=O)c1ccccc1)C(=O)C(=O)c1ccccc1-2`, for which the inhibition is 51.8% (active).

For `Cc1cc2nnc(SCC(=O)Nc3cc(S(=O)(=O)N4CCOCC4)ccc3Cl)n2c2ccccc12`, the inhibition was 37.4% (active).

As to `O=C(NCCc1ccccc1)c1cnn2c(C(F)F)cc(C3CC3)nc12`, the inhibition is 59.8% (active).
